# Reference: PubChem BioAssay (NCATS)
# “And” between values parts separate entries of the source, which are not always exact repeats. Identical values can stand only once. Inconclusive results are not listed. Unmarked numbers belong to inactive results. The source made the active and inactive calls. Calls follow the shape of the dose curve; as a rule, active = well fitted curve in the direction sought with a large enough effect; inconclusive = small, poorly fitted or top-dose-only effect, or another doubt; inactive = no such curve, though single readings can be large; an effect the other way counts as inactive or inconclusive.
# Columns and labels:
# [1] = target: Cellular tumor antigen p53 (Homo sapiens) (UniProt P04637); test: Primary qHTS for small molecule compounds that upregulate eGFP-tagged delta133p53alpha (in N-terminal) cells. (AID 2060322); settings: NCI-H358 eGFP-delta133p53alpha fluorescence, 24 h; activation: stronger effect = higher value; also: nearly all actives have a fitted effect of over 75% in size; also: potency is read from the fitted curve at half-maximal effect;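 as to activation: 0% = DMSO vehicle and 100% = reference activator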
# Outline: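 NCI-H358 cells pre-induced 24 h with 10 ng/ml doxycycline to express N-terminal eGFP-delta133p53alpha, then dosed 24 h at 37C without doxycycline; fixed, Hoechst-stained, GFP intensity by laser scanning cytometry, normalized to DMSO (0%) and 57.5 uM 5-azacytidine (100%).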
# [2] = target: Aldehyde dehydrogenase, mitochondrial (Homo sapiens) (UniProt P05091); test: qHTS for Inhibitors of the Aldehyde Dehydrogenase Family (ALDH2) Primary screen (AID 2061308); settings: ALDH2 enzyme inhibition qHTS, 1536-well; series mostly up to 56 µM;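 also: plate controls were vehicle for no effect and reference inhibitor for full effect; nearly all actives have a fitted effect of over 55% in size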
# [3] = target: Retinaldehyde dehydrogenase 3 (Homo sapiens) (UniProt P47895); test: qHTS for Inhibitors of the Aldehyde Dehydrogenase Family (ALDH1A3) Validation screen (AID 2061312); settings: ALDH1A3 enzyme inhibition qHTS validation, fluorescence; series mostly up to 84.7 µM; also: nearly all actives have a fitted effect of over 45% in size; also: potency is read from the fitted curve at half-maximal effect; as to activity change, negative = inhibition: % is scaled to controls: 0 for no effect and ±100 for the full control effect
# [4] = target: Retinaldehyde dehydrogenase 3 (Homo sapiens) (UniProt P47895); test: qHTS for Inhibitors of the Aldehyde Dehydrogenase Family (ALDH1A3) Primary screen (AID 2061315); settings: ALDH inhibition qHTS; series mostly up to 56 µM; also: potency is read from the fitted curve at half-maximal effect;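 as to activity change, negative = inhibition: plate controls were DMSO vehicle for no effect and reference inhibitor for full effect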
# [5] = target: Retinaldehyde dehydrogenase 3 (Homo sapiens) (UniProt P47895); test: qHTS for Inhibitors of the Aldehyde Dehydrogenase Family (ALDH1A3) Confirmatory screens (AID 2061311); settings: ALDH inhibition qHTS; series mostly up to 46 µM; also: potency is read from the fitted curve at half-maximal effect; nearly all actives have a fitted effect of over 60% in size
# [6] = target: Aldehyde dehydrogenase 1A1 (Homo sapiens) (UniProt P00352); test: qHTS for Inhibitors of the Aldehyde Dehydrogenase Family (ALDH1A1) Confirmatory screens (AID 2061316); settings: ALDH inhibition qHTS; series mostly up to 47.3 µM; also: nearly all actives have a fitted effect of over 65% in size; also: potency is read from the fitted curve at half-maximal effect; as to activity change, negative = inhibition: % is scaled to controls: 0 for no effect and ±100 for the full control effect
# [7] = BET inhibitor-based combinations targeting novel dependencies in MECOM-rearranged (r) AML: SET-2 cell line (AID 2202231); settings: SET-2 AML cells viability, CellTiter-Glo luminescence, 48 h; viability: stronger effect = lower value, concentration not given here; also: potency is read from the fitted curve at half-maximal effect; nearly all actives have a fitted effect of over 35% in size
# Outline: (§1)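 Cells were plated at 500 per well and exposed to an 11-point dose series of each drug for 48 hr. Viability was measured by CellTiter-Glo luminescence, normalized to DMSO and empty-well controls, and summarized as AUC and per-cell-line Z-AUC.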
# [8] = BET inhibitor-based combinations targeting novel dependencies in MECOM-rearranged (r) AML: OCI-AML3 cell line (AID 2202232); settings: CellTiter-Glo luminescence, 48 h; Potency: OCI-AML3 viability; series mostly up to 46 µM; also: potency is read from the fitted curve at half-maximal effect; nearly all actives have a fitted effect of over 35% in size
# Outline: as §1
# [9] = BET inhibitor-based combinations targeting novel dependencies in MECOM-rearranged (r) AML: MV-4-11 cell line (AID 2202233); settings: MV-4-11 AML viability, CellTiter-Glo luminescence, 48 h; series mostly up to 46 µM; also: potency is read from the fitted curve at half-maximal effect; nearly all actives have a fitted effect of over 45% in size
# Outline: (§2)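 Activity is given as area under the curve and as Z-AUC, mean-centred within each cell line. It comes from 11-point dose curves normalized to DMSO and empty wells. CellTiter-Glo luminescence was read after 48 hr drug exposure of 500 cells/well.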
# [10] = BET inhibitor-based combinations targeting novel dependencies in MECOM-rearranged (r) AML: HNT-34 cell line (AID 2202234); settings: HNT-34 AML viability, CellTiter-Glo luminescence, 48 h; series mostly up to 46 µM; also: potency is read from the fitted curve at half-maximal effect; nearly all actives have a fitted effect of over 35% in size
# Outline: as §2
# [11] = BET inhibitor-based combinations targeting novel dependencies in MECOM-rearranged (r) AML: UCSD-AML1 cell line (AID 2202235); settings: UCSD-AML1 AML cells viability, CellTiter-Glo, 48 h; series mostly up to 46 µM; also: potency is read from the fitted curve at half-maximal effect; nearly all actives have a fitted effect of over 40% in size
# Outline: as §2
# [12] = BET inhibitor-based combinations targeting novel dependencies in MECOM-rearranged (r) AML: AML-191 cell line (AID 2202236; also: potency is read from the fitted curve at half-maximal effect; nearly all actives have a fitted effect of over 35% in size); settings: AML-191 viability, CellTiter-Glo luminescence, 48 h; series mostly up to 46 µM
# Outline: as §1
# [13] = BET inhibitor-based combinations targeting novel dependencies in MECOM-rearranged (r) AML: AML-194 cell line (AID 2202237; also: potency is read from the fitted curve at half-maximal effect; nearly all actives have a fitted effect of over 40% in size); settings: AML-194 (MECOM-r AML) viability, CellTiter-Glo, 48 h; series mostly up to 46 µM
# Outline: as §1
# [14] = target: Retinal dehydrogenase 2 (Homo sapiens) (UniProt O94788); test: qHTS for Inhibitors of the Aldehyde Dehydrogenase Family (ALDH1A2) Confirmation screens (AID 2061314); settings: ALDH1A2 enzyme inhibition qHTS confirmation; series mostly up to 45.9 µM; also: nearly all actives have a fitted effect of over 65% in size
# Cellular tumor antigen p53 (Homo sapiens), sequence (P04637 whole entry, looked up): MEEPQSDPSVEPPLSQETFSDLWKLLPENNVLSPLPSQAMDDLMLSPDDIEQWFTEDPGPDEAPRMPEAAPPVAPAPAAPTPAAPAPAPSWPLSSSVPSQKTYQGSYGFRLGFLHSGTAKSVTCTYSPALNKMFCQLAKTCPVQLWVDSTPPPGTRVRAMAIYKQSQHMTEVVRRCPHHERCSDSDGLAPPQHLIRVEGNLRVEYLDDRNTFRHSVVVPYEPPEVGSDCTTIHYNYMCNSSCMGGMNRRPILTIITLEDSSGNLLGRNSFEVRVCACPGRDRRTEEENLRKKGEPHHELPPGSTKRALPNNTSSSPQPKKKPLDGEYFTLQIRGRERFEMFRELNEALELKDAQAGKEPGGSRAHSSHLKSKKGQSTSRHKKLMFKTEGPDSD
structure (smiles),measurement,setting,value
CC(C)(C)c1ccc(S(=O)(=O)NCc2ccc(C(=O)Nc3cccnc3)cc2)cc1,activation,[1],1.91%
same,Potency,[2],inactive
same,Potency,[3],inactive
same,Potency,[4],inactive
COc1cncc(C#Cc2ccccn2)c1,activation,[1],1.43%
same,Potency,[2],inactive
same,Potency,[3],22.4 µM (active)
COc1ccc(C2Sc3ccccc3N(CCN(C)C)C(=O)C2OC(C)=O)cc1 (stereo not drawn),activation,[1],-11.5%
same,Potency,[2],inactive
same,Potency,[3],inactive
same,Potency,[4],inactive
COc1cc(O[C@@H]2O[C@H](CO[C@H]3OC[C@](O)(CO)[C@H]3O)[C@@H](O)[C@H](O)[C@H]2O)cc(OC)c1O,activation,[1],-16.8%
same,Potency,[2],inactive
same,Potency,[5],4.91 µM (active)
same,Potency,[4],2.82 µM (active)
same,Potency,[6],inactive
CCC(=O)N1CCc2cc(OC)c(O)cc2C1,activation,[1],-7.64%
same,Potency,[2],inactive
same,Potency,[3],22.4 µM (active)
COc1ccc(CCc2nc3cc(-c4c(C)noc4C)ccc3n2C[C@H](C)N2CCOCC2)cc1Cl,activation,[1],20.1%
same,Potency,[2],inactive
same,Potency,[3],inactive
same,Potency,[4],inactive
CNCc1ccc(-c2[nH]c3cc(F)cc4c3c2CCNC4=O)cc1,activation,[1],35.7%
same,Potency,[2],inactive
same,Potency,[3],inactive
COC(=O)[C@H](CC1C=NC=N1)NCC12CC3CC(CC(C3)C1)C2 (stereo partly drawn),activation,[1],-8.11%
same,Potency,[2],inactive
same,Potency,[3],inactive
CNCCC(c1cccs1)c1ccc(O)c2ccccc12 (stereo not drawn),activation,[1],-7.67%
same,Potency,[2],inactive
same,Potency,[5],22.5 µM (active)
same,Potency,[4],15.8 µM (active)
COc1cc(Nc2nc3c(s2)CCCC3c2ccccc2)ccc1-n1cnc(C)c1 (stereo not drawn),activation,[1],-18.6%
same,"activity change, negative = inhibition",[2],1.32% [at 11.2 µM]
same,"activity change, negative = inhibition",[3],6.59% [at 20.1 µM]
same,"activity change, negative = inhibition",[4],0.24% [at 11.2 µM]
COc1ccc(S(=O)(=O)Nc2cccnc2Nc2ccc(O)cc2)cc1,activation,[1],-22.5% and 22.4%
same,Potency,[2],inactive
same,Potency,[5],10.1 µM (active)
same,Potency,[4],7.94 µM (active)
same,Potency,[6],6.34 µM (active)
same,Potency,[7],1.32 µM (active)
same,Potency,[8],0.662 µM (active)
same,Potency,[9],0.742 µM (active)
same,Potency,[10],0.59 µM (active)
same,Potency,[11],0.468 µM (active)
same,Potency,[12],0.468 µM (active)
same,Potency,[13],0.662 µM (active)
O=C(O)C1(c2ccc(-c3ccc(Cl)c(Cl)c3)c(F)c2)CC1,activation,[1],-12.9%
same,Potency,[2],inactive
same,Potency,[3],44.7 µM (active)
COc1ccc(C2COc3cc(O)ccc3C2)c(O)c1 (stereo not drawn),activation,[1],-12.2%
same,Potency,[2],inactive
same,Potency,[5],17.9 µM (active)
same,Potency,[4],25.1 µM (active)
C=CCCN1CCC2(CC1)CN(C(=O)c1c(F)cccc1F)c1ccc(Cl)cc12,activation,[1],8.11%
same,Potency,[2],inactive
same,Potency,[3],inactive
same,Potency,[4],inactive
CC1=CC2=C(C)C(=O)C(C)(O)C(O)C2CO1 (stereo not drawn),activation,[1],-5.34%
same,Potency,[2],inactive
same,Potency,[5],22.5 µM (active)
same,Potency,[6],inactive
O=C(Nc1ccccc1)N1CCC(Cc2cnc3ccccc3c2)CC1,activation,[1],3.34%
same,Potency,[2],inactive
same,Potency,[3],inactive
same,Potency,[14],inactive
same,Potency,[4],inactive
C=C1CC[C@H](O)CC1=C/C=C1\CCC[C@]2(C)[C@@H]([C@H](C)/C=C/[C@H](C)C(C)C)CC[C@@H]12,activation,[1],5.73%
same,Potency,[2],inactive
same,Potency,[3],8.91 µM (active)
Cc1ccc(-c2cn3c4c(sc3n2)CCCC4)cc1,activation,[1],11%
same,Potency,[2],inactive
same,Potency,[3],25.1 µM (active)
CC(=O)Nc1cccc(Nc2ncnc(N3CCC(OCc4ccc(OC(F)(F)F)cc4)CC3)n2)c1C,activation,[1],-6.21%
same,Potency,[2],inactive
same,Potency,[3],inactive
same,Potency,[4],inactive
C[C@@H](NC(=O)c1cc(C(=O)N[C@@H](Cc2ccccc2)[C@H](O)CNC2CC2)cc(N(C)S(C)(=O)=O)c1)c1ccccc1,activation,[1],-12.4%
same,Potency,[2],inactive
same,Potency,[3],inactive
same,Potency,[4],inactive
O=C(Nc1cc(-c2ccccc2)nn1-c1ccccc1F)c1ccc([N+](=O)[O-])cc1,activation,[1],-5.73%
same,Potency,[2],inactive
same,Potency,[3],inactive
same,Potency,[4],inactive
Cc1cccc(C#Cc2cc(F)cc(C#N)c2)n1,activation,[1],-6.68%
same,Potency,[2],inactive
same,Potency,[3],5.62 µM (active)
Cc1nnc(-c2ccc(-c3ccc(C(=O)Nc4ccc(O)c(N5CCN(C)CC5)c4)cc3)c(C)c2)o1,activation,[1],-0.477%
same,Potency,[2],inactive
same,Potency,[3],inactive
O=C(Nc1cc2cc[nH]c2cn1)c1ccccc1,activation,[1],-10%
same,Potency,[2],inactive
same,Potency,[3],39.8 µM (active)
CN(C)CCC(CSc1ccccc1)Nc1ccc(S(=O)(=O)NC(=O)c2ccc(N3CCN(Cc4ccccc4-c4ccc(Cl)cc4)CC3)cc2)cc1[N+](=O)[O-] (stereo not drawn),Potency,[1],16.9 µM (active)
same,Potency,[2],inactive
same,Potency,[3],inactive
same,Potency,[4],inactive
COc1cc(O)c(C(=O)O)c(CCc2ccccc2)c1,activation,[1],-15.3%
same,Potency,[2],inactive
same,Potency,[5],12.7 µM (active)
same,Potency,[6],10.1 µM (active)
CC(C)(N)c1ncc(-c2ccc(OC(F)(F)F)cc2)[nH]1,activation,[1],-2.86%
same,Potency,[2],inactive
same,Potency,[3],inactive
same,Potency,[4],inactive
